Experimental findings from PubChem BioAssay AID588726 (The Scripps Research Institute Molecular Screening Center, 2011) are described below.

Hit rate of the full screen: of about 360,000 compounds, about 8,200 (2.3%) were called active. No stated cut-off is given here; in the data, active means inhibition above about 27%; inactive means the rest. The entries come from a sample that favours actives as a whole.

The assay deals with Fructose-bisphosphate aldolase (Mycobacterium tuberculosis (strain ATCC 25618 / H37Rv)) (UniProt P9WQA3). In words: Mtb FBA enzyme inhibitors, primary screen, biochemical, fluorescence, strain H37Rv (AID 588726).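 Further: 0% = vehicle and 100% = reference inhibitor.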 The following applies: purified M. tuberculosis FBA, fluorescence read-out, at 1 µM, active compounds read high.
Fructose-bisphosphate aldolase (Mycobacterium tuberculosis (strain ATCC 25618 / H37Rv)), sequence (P9WQA3 whole entry, looked up): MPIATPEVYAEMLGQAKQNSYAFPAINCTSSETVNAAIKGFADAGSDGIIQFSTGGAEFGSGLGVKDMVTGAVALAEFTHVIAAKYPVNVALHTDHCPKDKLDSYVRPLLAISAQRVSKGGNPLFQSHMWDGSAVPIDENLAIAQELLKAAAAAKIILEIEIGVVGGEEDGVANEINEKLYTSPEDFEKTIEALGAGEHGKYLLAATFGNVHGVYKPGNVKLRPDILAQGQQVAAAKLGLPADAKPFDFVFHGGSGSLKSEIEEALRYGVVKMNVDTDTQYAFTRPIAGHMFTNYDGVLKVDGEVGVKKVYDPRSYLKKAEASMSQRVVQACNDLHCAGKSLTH
As a reminder, the inhibition is the drop in the measured response relative to a control, in per cent. Take `c1ccc2c(-c3nn4nnnc4c4ccccc34)cccc2c1`: the inhibition was 1.01% (inactive).
Take `Cc1ccc(C(C(=O)NC2CCCCC2)N(C(=O)c2csnn2)C2CC2)o1` (stereo not drawn): the inhibition was 1.93% (inactive).
Regarding `O=C(O)CCc1nc2cc(Cl)ccc2n(Cc2ccccc2)c1=O`, the inhibition was 1.59% (inactive).
In the case of `CN(C)CCCN(Cc1cc2cc3c(cc2[nH]c1=O)OCCO3)C(=O)NC1CCCCC1` it was 26.5% (inactive).
In the case of `COc1cc(NC(=O)c2ccccc2NS(=O)(=O)c2ccc(Cl)s2)cc(OC)c1` it was 2.51% (inactive).
With `CN(CC(=O)Nc1ccc(F)cc1)CC(=O)N1CCCCC1`, the inhibition is -1.7% (inactive).
In the case of `COc1ccc(NC(=O)CCC(=O)N2CCN(S(=O)(=O)c3ccc(C)cc3)CC2)c(OC)c1` it was -0.33% (inactive).
In the case of `Cc1nc2nc[nH]n2c(=O)c1C/C=C/c1ccccc1` it was -4.22% (inactive); in that of `CC(C)(C)N1CC(c2nc3ccccc3n2Cc2ccc(F)cc2)CC1=O` (stereo not drawn), -9.37% (inactive).
In the case of `CCCC1NC(=S)NC(C)=C1C(C)=O` (stereo not drawn) it was 2.16% (inactive); in that of `CC(=O)C1=C(O)C(=O)N(c2ccc(S(N)(=O)=O)cc2)C1c1ccccc1F` (stereo not drawn), 12.8% (inactive).
For `CCCCCC(=O)Nc1ccc(S(=O)(=O)Nc2ccc(Cl)nn2)cc1`, the inhibition is -0.48% (inactive).
In the case of `Cc1ccc(S(=O)(=O)N2C[C@]3(O)C[C@@H]4C(=O)N(c5ccccc5)C(=O)[C@@H]4C[C@]3(OC(=O)NC3CC3)C2)cc1` it was 0.49% (inactive).
For `O=C(NCCCN1CCOCC1)c1ccccc1NS(=O)(=O)c1ccc(F)cc1` the value was 2.85% (inactive).
For `C=CCOc1cccc(CNCc2cccnc2)c1` the value was -1.51% (inactive); for `COc1ccc(C2c3c(C)nn(-c4ccccc4)c3NC(=O)N2c2ccccc2)cc1` (stereo not drawn), -0.42% (inactive).
`COc1cc(/C=C/C(=O)O)cc(S(=O)(=O)Nc2ccccc2C(=O)NCCc2ccccc2)c1OC`: the inhibition was 0.65% (inactive).
In the case of `CN(C)S(=O)(=O)c1ccc(NC(=O)N2CCOCC2)cc1` it was 3.98% (inactive).
`CCc1nc2c(OCCc3cccc(OC)c3)cccn2c1N(C)C(=O)c1ccc(C)cc1`: the inhibition was 1.14% (inactive).
For `Oc1ccc(Br)cc1C=Nc1ccc2[nH]ncc2c1` the value was 39.7% (active); for `COc1ccc(C2CC(c3ccccc3)=NN2C(=O)c2ccc(Cl)c([N+](=O)[O-])c2)cc1` (stereo not drawn), -0.72% (inactive); for `CCCSc1ncccc1C(=O)O`, 0.16% (inactive).
As to `O=C1NC(=O)C(c2ccc(Cl)cc2)N1` (stereo not drawn), the inhibition was 3.68% (inactive).
With `COC(=O)c1c(NC(=O)CN2C(=O)NC(CCc3ccccc3)C2=O)sc2c1CCCCC2` (stereo not drawn), the inhibition is -0.99% (inactive).
In the case of `Cc1coc2c1c(C)cc1oc(=O)c(CC(=O)NCC(=O)N[C@H](C(=O)O)C(C)C)c(C)c12`, the inhibition is 105% (active).
In the case of `COc1ccc2oc(=O)c(C(=O)N3CCCC3)cc2c1` it was 27.7% (active).
Regarding `COc1ccc(C)cc1N(CC(=O)N1CCCC1)S(=O)(=O)c1ccccc1`, the inhibition is -1.91% (inactive).
In the case of `Cc1cc(-c2ccccc2)n2nc(C)c(-c3ccccc3)c2n1` it was 4.02% (inactive); in that of `COc1ccc2nc(Nc3nc4cc5c(cc4s3)OCCO5)sc2c1`, 58.2% (active); in that of `CCOc1ccccc1C(=O)NC1CC2CCCC(C1)N2Cc1ccccc1` (stereo not drawn), -3.49% (inactive).
For `C[n+]1ccc(C(=O)NCc2ccccc2)cc1` the value was 3.53% (inactive); for `COc1ccc(CCNc2ncnc3c2nnn3Cc2ccccc2)cc1`, 0.68% (inactive); for `Cc1nc2ccccc2nc1CC(O)(c1ccccc1)c1ccccc1`, 0.56% (inactive).
For `CC(C)C1Nc2c(C(=O)O)cccc2C(Nc2ccccc2C(=O)O)C1(C)C` (stereo not drawn) the value was 107% (active); for `Cc1cc(S(=O)(=O)c2cc3ccc(O)c(C)c3oc2=O)ccc1F`, 72.4% (active).
As for `Cn1c(SCC(=O)Nc2ccc(Br)cc2F)nnc1-c1ccco1`, the inhibition is 1.98% (inactive).
Take `O=C(OCc1cn([C@@H]2C[C@H](c3ccc(Cl)cc3)N(Cc3cccs3)C[C@H]2O)nn1)c1ccccc1`: the inhibition is 0.72% (inactive).
For `CCOc1ccccc1C1CC(c2ccc(Cl)cc2)Nc2nc(N)nn21` (stereo not drawn) the value was 4.25% (inactive).
For `COc1ccc(Cl)cc1NC(=O)c1cccc(N2C(=O)C3CC=CCC3C2=O)c1` (stereo not drawn) the value was -2.03% (inactive); for `COc1cccc(-c2coc3cc4oc(=O)c(CC(=O)O)c(C)c4cc23)c1`, 6.49% (inactive); for `Cc1cc(C(=O)N2CCC(C(=O)O)CC2)c(C(F)(F)F)o1`, -0.52% (inactive).
In the case of `Cc1noc(C)c1C(=O)OCC(=O)N1CCN(S(=O)(=O)c2ccc3ccccc3c2)CC1`, the inhibition was 3.46% (inactive).
Turning to `Cc1ccc(S(=O)(=O)N2CCN(C(=O)CSc3cc(C)ccc3C)CC2)c(C)c1`, the inhibition is 29.2% (active).
For `CC(=O)Oc1cc2c(C(=O)NCCN3CCOCC3)c(C)oc2c2ccccc12` the value was 0.36% (inactive); for `Cc1cc(NC(C)C)n2c(nc3ccccc32)c1C#N`, 41.7% (active); for `COc1ccc2c(c1OC)C(=O)N(c1ncn[nH]1)C2`, 31.1% (active).
For `Cc1ccc(S(=O)(=O)c2c(N)n(C)c3nc4ccccc4nc23)cc1`, the inhibition was 195% (active).
With `COc1ccc2c(c1)OC(O)(C(F)(F)C(F)F)CC2=O` (stereo not drawn), the inhibition was -0.78% (inactive).
For `COc1ccc(-c2cc(=O)oc3cc(OCC(=O)N[C@@H](Cc4c[nH]c5ccccc45)C(=O)O)ccc23)cc1` the value was 6.63% (inactive); for `CCOC(=O)c1cnn(Cc2ccccc2Cl)c1N`, -1.37% (inactive).
`COc1cccc(NC(=O)c2cc(S(=O)(=O)N3CCc4ccccc43)cn2C)c1`: the inhibition was -0.54% (inactive).
For `COc1ccc(C2C3=C(CCCC3=O)N(CC(=O)O)C3=C2C(=O)CCC3)cc1` the value was 47.7% (active); for `CCOC(=O)c1sc(/N=C/Nc2nc(C)c(C(=O)OCC)s2)nc1C`, 2.19% (inactive); for `CCNc1nc(Oc2ccc(C(=O)OC)cc2)nc(N2CCOCC2)n1`, 0.39% (inactive).
For `CCCCCC(=O)Nc1ccc(-c2cn3cccnc3n2)cc1` the value was 131% (active).
As to `O=C(COc1cc2oc(=O)c3c(c2cc1Cl)CCC3)NCCCN1CCOCC1`, the inhibition is 6.36% (inactive).
For `CC(C)(C)n1nc(Cc2cccc3ccccc23)c(C#N)c1N` the value was -0.08% (inactive).
In the case of `CCOCCc1c(O)nc(SCC(=O)NCc2ccco2)[nH]c1=O` it was 2.42% (inactive); in that of `CCN(CC(=O)Nc1c(F)cccc1F)C(=O)c1cnc(C)cn1`, 2.56% (inactive); in that of `O=C(OCC(=O)N1CCCCCC1)c1ccc(Br)c(S(=O)(=O)N2CCOCC2)c1`, -1.57% (inactive).
As for `CC[C@]12c3[nH]c4cc(CCC(=O)N(C)C)ccc4c3CCN1C(=O)[C@@H](CC(=O)NCC13CC4CC(CC(C4)C1)C3)C[C@@H]2C(=O)N1CCN(C(=O)C2CC2)CC1`, the inhibition is 0.95% (inactive).
For `CCOC(=O)C1CCN(C(=O)/C=C/c2cc(OC)c(OC)c(OC)c2)CC1`, the inhibition is 6.09% (inactive).
For the compound `Cc1ccccc1NC(=O)NC1(C(=O)N2CCCC2)CCCCC1`, the inhibition was -0.74% (inactive).
